In the supplement of paper PMC6555819:

Tested on: VDR:RXRa (NR concentration 270 nM, RXRa partner concentration 90 nM)
Test: PBM binding z-score (relative to random genomic background probes); higher = stronger binding; sequences stand for … in GC…GCGATTGACAGCGTAGAATGAAGG
Description: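 Protein-binding microarray (Agilent 4x180K custom design, double-stranded 60-nt probes: 5' GC cap, 34-nt variable region, 24-nt constant primer region; full probe sequence given). Purified or IVT nuclear receptor:RXRα heterodimers (3:1 NR:RXRα, mostly 270:90 nM) or homodimers were incubated for 1 h in PBS with 2% milk and no ligand, then detected with Alexa488 antibodies. Fluorescence from o1-orientation probes (~5 replicates averaged) was converted to z-scores against 500 random hg19 background probes. Variable regions are seed direct-repeat (DR0–DR5) sites, all their single-nucleotide variants and half-site ablations.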

Sequence	PBM binding z-score
GATACAGGGTCAGGTAGAGGCCAGAGTATGGAAA	3.35
CGAACTAGGTCATTGACGGGACAGTGAATAGTAA	1.86
CCAGACAGGTGAAAGGTAAGTCAGTCTGGTACGC	0.522
CGACCAAGGTCAGCAGGTCAGTGAAAGCGACGTG	3.67
CCTACTGGGCCACGCAAGGTCATTGATTCAGTGA	3.62
GCTAGCATGCCATTTGGGTCACTCAATGACGGGC	0.372
AGAGCGAGGGCACGCTGAGTTGATAGCAGAGTAG	1.86
GATACAGGGTCAGCTCGAGGCCAGAGTATGGAAA	3.61
TGAATGAGGTTAAAGTTCAGGGAACGTGGCGTCG	4.37
CGTCCAAGGTCAATGCTAGGTAAGTGAAAGCATT	3.62
ATACCAAGGTGATCGTGAGGTCGTTGAGACTAAC	2.9
ACTATTAGTTGAGCCGAGGGCAACCGATAGGTTG	0.613
CCTAGAAGGCCAGGGTCACTCAAGCATTTCGCTT	2.94
TCTAGCAGGCCAGATGGTCACTCAAGAGGTACGG	-0.443
CAAACTAGGTCAGGGTCAAAGTCGGTTTGTGCCA	4.97
CCGAGTAGGTTATGGGGCAGTCAGGCAACGGTGA	-0.397
CCTACTTGGCCAAGGTCATTGATCAGTCAAAGCA	3.78
CCTACTGGGCCAAAAAGCTCATTGATGCCGATAA	-0.648
ATCTCTAGGTCACAAGTTCAGTGAAAGAGAGGAC	4.26
TCTTGTAGATCAACAGGAAGTTAAGAAAGATCGA	-0.0912

Sequence	PBM binding z-score
TATACAGGGTCAAAGGCCAGAGTGCGAATGTCGA	4.88
CCTACTGGGCCACCAAAGGTCATTGATTCAGTGA	4.13
ACTAGCAAGCCAAGGGTCACTCAAGATTAGTCCG	2.68
CCGCGGAGGACAGAAGGTCAGAGCTGTCCGCTTT	0.646
CCGACTGGGGCATAAGGTTACCATGAGCCAGCCC	0.177
CAAACTAGGTCAAGGTAAAAGTCGGTTTGTGCCA	1.79
GCATATAAGTAATACAAGGTGAAAGTCCGATTGT	0.0691
TCATATAGGTAATACAGGTGAAAGCCGGCATCTA	1.2
ATCTCTAGCTAACCAAGTTCAGTGAATGCCGAAC	1.42
CCTATTTGGTCAAGGTCACACACGCTATAGGTAC	4.18
TCTCGGAGGACATGAAGGTCAGAGCTTTCCAGAG	1.77
TCTTGTAGATCAAAGGGTAAGAAAGCCGAAGCCT	0.126
CCTCGGAGGACAACAGGAGGTCAGAACTGCCAGA	1.67
GGTAGCAGGCCATTTGGGTCACTCAATGACGGGC	1.14
GTTGCTAGGTCAACTGATGGTCAGCTAAAGCTCG	2.05
CCTTACGGGTCACTGACAGGGTATAGCATTTGGA	3.15
TAGCCTTGGTCATGCGGGCCAGTATAGTGTCGGC	-0.724
CTACCAAGGTGAACAAGTTCGTTGATTACTATTC	6.15
CCTTACGGGTCAAGGTTATAGCACGGGTGGTACG	3.41
CCTAGTTGGTCAGGAGGGCACACACCGGATATGA	0.458
